Measured values from PubChem BioAssay AID488969 (Vanderbilt High Throughput Screening Facility, 2010).
In all, about 110,000 compounds were measured (“z-score”: median about -0.1, highest 2% from about 2 on). The full list was thinned out, with the highest values kept by preference. Calls of active or inactive are those of the source.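 How the source made its calls: active means z-score in the third read window above 3 or below -3; inactive means the rest.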

Target: Metabotropic glutamate receptor 8 (Rattus norvegicus) (UniProt P70579)
Sequence (P70579 whole entry, looked up): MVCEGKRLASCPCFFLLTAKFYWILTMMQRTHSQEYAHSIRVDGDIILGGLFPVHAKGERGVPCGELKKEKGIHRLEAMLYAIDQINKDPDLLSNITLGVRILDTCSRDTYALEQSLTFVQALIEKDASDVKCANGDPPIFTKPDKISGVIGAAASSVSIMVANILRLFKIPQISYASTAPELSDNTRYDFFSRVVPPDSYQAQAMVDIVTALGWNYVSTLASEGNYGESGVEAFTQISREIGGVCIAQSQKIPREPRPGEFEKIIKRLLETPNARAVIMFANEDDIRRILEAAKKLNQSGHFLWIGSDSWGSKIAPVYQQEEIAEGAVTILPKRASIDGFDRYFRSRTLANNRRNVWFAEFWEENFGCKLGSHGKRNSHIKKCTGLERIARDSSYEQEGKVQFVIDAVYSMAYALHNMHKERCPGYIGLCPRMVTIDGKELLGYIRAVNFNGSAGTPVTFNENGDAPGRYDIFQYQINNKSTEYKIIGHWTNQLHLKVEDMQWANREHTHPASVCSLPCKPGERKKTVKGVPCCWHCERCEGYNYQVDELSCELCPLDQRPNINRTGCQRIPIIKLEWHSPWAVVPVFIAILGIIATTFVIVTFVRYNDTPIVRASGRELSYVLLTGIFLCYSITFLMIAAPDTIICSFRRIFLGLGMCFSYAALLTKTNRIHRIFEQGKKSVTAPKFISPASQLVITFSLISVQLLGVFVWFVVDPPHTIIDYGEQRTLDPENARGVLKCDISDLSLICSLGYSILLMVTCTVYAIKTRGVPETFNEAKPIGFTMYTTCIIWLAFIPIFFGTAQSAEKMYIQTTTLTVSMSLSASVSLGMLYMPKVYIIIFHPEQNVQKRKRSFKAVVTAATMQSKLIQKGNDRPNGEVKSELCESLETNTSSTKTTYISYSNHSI
Experiment: mGluR8 Gi/Go-coupled signaling modulation – cell-based, rat, thallium flux, HTS, primary screen (AID 488969)
Settings: HEK293 rat mGluR8, GIRK (G protein-gated inwardly rectifying potassium channel) thallium flux, FluoZin2; at 10 µM; stronger effect = higher value

Row | SMILES | z-score
1 | Clc1ccc2c(c1)C(c1ccccc1Cl)=NCc1nncn1-2 | 1.46
2 | CCOC(=O)C1CCN(/C=C2/C(=O)NC(=O)N(c3ccc(OCC)cc3)C2=O)CC1 | 0.14
3 | COc1ccccc1N(CC(=O)NC1CCCCC1)C(=O)c1cnn(C(C)C)c1 | 0.21
4 | CCS(=O)(=O)N1CCC(C(=O)N2CCC3(CC2)OCCO3)CC1 | 0.00257
5 | CNC(=O)OCCc1nccn1C | 3.02 (active)
6 | O=C(Cc1ccccc1)N1CCN(C/C=C/c2ccccc2)CC1 | 3.68 (active)
7 | CCCCCn1c(=O)c(C(=O)Nc2c(C)n(C)n(-c3ccccc3)c2=O)c(O)c2ccccc21 | -0.252
8 | C1=C(c2c[nH]c3ccccc23)CCNC1 | 1.29
9 | CCC(C)C1N=C(c2ccccc2)c2cc(Cl)ccc2N(CC(=O)NCc2ccco2)C1=O (stereo not given) | -0.0258
10 | Cc1cc(C(=O)N2CCC3(CC2)OCCO3)cs1 | 0.652
11 | Cn1cccc1CNCCc1ccc(F)cc1 | -0.24
12 | CCCCn1c(O)c(C(CC)=NCc2cc(OC)cc(OC)c2)c(=O)[nH]c1=O | -0.703
13 | CCN1CC=C(c2c[nH]c3ccccc23)CC1 | 2.05
14 | O=C(c1ccccc1F)c1cn(Cc2ccccc2)c2ccccc12 | -0.253
15 | CCN1CCN(c2nc3c(c(=O)[nH]2)CCCC3)CC1 | -0.0782
16 | CCCCn1c(O)c(C(C)=NCCCN(C)C)c(=O)[nH]c1=O | 0.319
17 | COCCn1c(-c2ccccc2)cc(C(=O)O)c1C | 2.06
18 | CC(NC1CCCCC1)C(O)C12CC3CC(CC(C3)C1)C2 (stereo not given) | 2.39
19 | O=C(C1CC(c2ccc(Cl)c(Cl)c2)=NO1)N1CCC2(CC1)OCCO2 (stereo not given) | 0.509
20 | CN(C(=O)Oc1ccc(Cl)c2cccnc12)c1ccccc1 | -0.251
21 | O=c1[nH]c2ccccc2c(=O)n1-c1cccc(Cl)c1 | -0.0839
22 | Cc1ccc(-c2nc(N(C)C3CCN(C)CC3)c3ccccc3n2)cc1 | 2.91
23 | Cc1ccccc1C(O)(Cc1ccccc1)C1CN2CCC1CC2 (stereo not given) | -0.323

Row | SMILES | z-score
24 | CCOC(=O)C1=C(N)OC(C)=C(C(=O)OCCOC)C12C(=O)Nc1ccccc12 (stereo not given) | 0.399
25 | CC(C)NC(C)C(=O)C12CC3CC(CC(C3)C1)C2 (stereo not given) | 0.115
26 | Cc1cc(C)nc(NC2=NCCS2)n1 | 0.179
27 | c1ccc(C2NCc3ccccc3-n3cccc32)cc1 (stereo not given) | -0.239
28 | c1ccc(CNCCc2ccc3c(c2)OCO3)nc1 | -0.496
29 | CCCCCn1c(=O)c(C(=O)NCc2ccncc2)c(O)c2ccccc21 | -1.2
30 | COc1ccc(CCNC(=O)COC(=O)Cc2ccccc2)cc1 | -0.0964
31 | CC(=NCC1CCCO1)c1c(O)n(-c2ccc(C)cc2)c(=O)[nH]c1=O (stereo not given) | 2.68
32 | CN(C)CCOC(=O)c1cn(Cc2ccccc2)c2ccccc12 | 2.01
33 | CC1CCC(NCCc2ccc3c(c2)OCO3)CC1 (stereo not given) | 0.00241
34 | CCCCn1c(O)c(C(CC)=Nc2ccc(OC)cc2OC)c(=O)[nH]c1=O | -1.4
35 | Cc1ccc(Cc2c(C)nc3nc(SCC(=O)N4CCC5(CC4)OCCO5)nn3c2C)cc1 | -0.0184
36 | Cc1cccc(N2C(=O)NC(=O)/C(=C\c3cc(C)n(-c4sc5c(c4C#N)CCCC5)c3C)C2=O)c1C | 0.0132
37 | CC/C(=N\Nc1cccc2ccccc12)c1c(O)[nH]c(=O)[nH]c1=O | -0.114
38 | COc1ccc(C2NCc3ccccc3-n3cccc32)cc1 (stereo not given) | 2.1
39 | O=C(c1cc([N+](=O)[O-])ccc1N1CCNCC1)N1CCOCC1 | -0.253
40 | Cc1ccc(N2C(=O)NC(=O)/C(=C\c3ccsc3)C2=O)cc1C | -0.165
41 | O=C(NC(=C(Cl)Cl)P(=O)(c1ccccc1)c1ccccc1)c1ccccc1 | -0.29
42 | Cn1cccc1/C=C1\C(=O)NC(=O)N(CCC2=CCCCC2)C1=O | -0.117
43 | N#Cc1cc2c(nc1SCC(=O)Nc1cc(Cl)ccc1Cl)C1CCN2CC1 | -1.88
44 | CCOP(=O)(OCC)C(C)(C)NC(=O)C(Cl)(Cl)Cl | 0.176
45 | CC12CN3CC(C)(CN(C1)C3c1ccco1)C2=O (stereo not given) | 0.289
